Results as given in PubChem BioAssay AID504321 (NMMLSC, 2011).
Calls of active or inactive are those of the source.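 How the source made its calls: active means GFP response vs DMSO above 150% with enough events counted; inconclusive means fewer than 70 events counted for a yeast strain; inactive means the rest.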

Test: yeast MEP2-GFP fusion level changes, TOR pathway – flow cytometry, third cherry pick, S. cerevisiae, confirmation (AID 504321);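 further: median per-cell GFP fluorescence by flow cytometry across all yeast cells; ratio of sample to DMSO median GFP so 100% equals the DMSO level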
Conditions: S. cerevisiae MEP2-GFP strain, 3 h, at 10 µM, active compounds read high

GFP response vs DMSO, inactive:
O=C(N/N=C/c1ccccc1)c1cccc2ccccc12 103%
CS(=O)(=O)c1nc(-c2ccc(F)cc2)cc(C(F)(F)F)n1 133%
COc1ccc(OC)c(Nc2nc(NCCC(C)C)nc(N)c2[N+](=O)[O-])c1 108%
Cn1cccc1C(=O)Nc1nc(-c2ccccn2)cs1 101%
Cc1ccc(C)c(Nc2ncnc(N)c2[N+](=O)[O-])c1 108%
CCCC(=O)Nn1cnc2c(c1=O)C1(CCCCC1)Cc1ccccc1-2 105%
C/C(=N\NC(=O)c1cccc2ccccc12)c1cccnc1 108%
Nc1nc(NCCOCCO)nc(Nc2cccc(F)c2)c1[N+](=O)[O-] 108%
O=C1c2ccccc2C(=O)c2c1cccc2N(CCO)CCO 108%
COc1ccc(NC(=O)ON=C2c3ccccc3-c3ccccc32)cc1 105%
CC(=O)CC(=O)Nc1ccc(C(N)=O)cc1 112%
COc1cccc(NC(=O)CC(C)=O)c1 108%
Oc1ccc(F)c2cccnc12 116%
COc1cccc(N/C(C)=C/C(=O)c2ccc(Br)cc2)c1 101%
Cn1c(NCCO)nc2c(c1=O)C1(CCCCC1)Cc1ccccc1-2 108%
Cc1ccc(NN2C(=O)C=C(c3ccccc3)C2=O)cc1 140%
COc1cccc(N/C=C/C(=O)c2ccc(Cl)cc2)c1 114%
COc1ccccc1Nc1nc(NCCC(C)C)nc(N)c1[N+](=O)[O-] 105%
Nc1ncnc(Nc2cc(Cl)cc(Cl)c2)c1[N+](=O)[O-] 108%
CC1=NNC(=O)/C1=C\c1cn(-c2ccccc2)nc1-c1ccc(F)cc1 131%
COc1ccc(OC)c(N/C(C)=C/C(=O)c2ccccc2)c1 114%
Cc1ccc2c(C)ccc(O)c2n1 114%
Cc1ccc(C(=O)/C=C/Nc2cccc(O)c2)cc1 116%
C/C(=C\C(=O)c1ccccc1)Nc1ccc(O)cc1 105%
O=C(O)c1ccc2cccc(O)c2n1 110%
CCc1c(C)nc2c(OC)cccc2c1Cl 110%
Cc1ccc2c(Cl)cc(Cl)c(OCC(=O)O)c2n1 108%
O=C(O)c1ccc2cccnc2c1O 101%
COC1=C/C(=C/c2c(N)n3cc(C)sc3nc2=O)C=CC1=O 131%
OCCNc1ncnc2ccc(Br)cc12 101%
C=CCNc1nc(N)c([N+](=O)[O-])c(Nc2ccccc2OC)n1 103%
C/C(=C\C(=O)c1ccccc1)Nc1cccc(O)c1 110%
O=C(Nc1ccccc1)ON=C1c2ccccc2-c2ccccc21 99%
COc1cccc2c(=O)c(C(=O)O)c[nH]c12 116%
COc1cccc(N/C=C/C(=O)c2ccc(C)cc2)c1 112%
CSc1nc(Nc2ccc(Cl)cc2)c(C#N)c(=O)[nH]1 108%
O=c1cc(C(F)(F)F)[nH]c2c(OC(F)(F)F)cccc12 114%

GFP response vs DMSO, active:
CCOC(=O)CS(=O)(=O)c1nc(-c2ccccc2)cc(C(F)(F)F)n1 151%
CNc1nc(N)c([N+](=O)[O-])c(Nc2cccc(Cl)c2)n1 170%
